Measurements from PubChem BioAssay (NCI).
This is part of a sample that, as a whole, favours compounds with a hit. Of some 79,000 tested, about 15% had one in any assay. Values without a mark were called inactive. The source made the active and inactive calls. Cut-off read from the data, not from the text of the source: active = growth inhibition above about 70%; inactive = the rest.

Experiments:
[1] = NCI Yeast Anticancer Drug Screen. Data for the rad52 strain (AID 147);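 note: 0% = growth of vehicle-treated control cultures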; conditions: S. cerevisiae rad52 mutant growth inhibition, hits give high values
Procedure, shortened: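 Here a repair-compromised yeast strain receives each compound; its growth is then quantified and normalised to vehicle-only controls.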

[2] = NCI Yeast Anticancer Drug Screen. Data for the wt1 strain (AID 149);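 note: 0% = growth of vehicle-treated wt1 cultures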; conditions: S. cerevisiae wt1 strain (SPY 50644) growth inhibition, hits give high values
Procedure, shortened: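 wt1 strain grown with compound or vehicle; inhibition taken from the growth difference.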

[3] = NCI Yeast Anticancer Drug Screen. Data for the rad50EPP+ strain (AID 151);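 note: 0% = growth of vehicle-treated control cultures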; conditions: S. cerevisiae rad50 mutant strain, hits give high values
Procedure, shortened: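 Read-out is yeast growth inhibition relative to vehicle; cells used were the rad50EPP+ strain.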

[4] = NCI Yeast Anticancer Drug Screen. Data for the mgt1 strain (AID 153); conditions: S. cerevisiae mgt1 mutant growth inhibition, hits give high values
Procedure, shortened: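 Measured: inhibition of mgt1 yeast growth by compound, normalized to vehicle-treated cultures.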

[5] = NCI Yeast Anticancer Drug Screen. Data for the rad50 strain (AID 155);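 note: 0% = growth of vehicle-only cultures of the same strain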; conditions: S. cerevisiae rad50 strain growth inhibition, hits give high values
Procedure, shortened: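 DNA repair mutant yeast, compound exposure, growth read-out; inhibition is taken relative to vehicle.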

[6] = NCI Yeast Anticancer Drug Screen. Data for the mec2-1 strain (AID 157); conditions: S. cerevisiae mec2-1 strain, hits give high values
Procedure, shortened: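 Using mec2-1 yeast: add compound, measure growth, express inhibition versus vehicle-treated cultures.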

[7] = NCI Yeast Anticancer Drug Screen. Data for the rad14 strain (AID 159);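 note: 0% = growth of vehicle-treated control cultures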; conditions: S. cerevisiae rad14 strain growth inhibition, hits give high values
Procedure, shortened: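 DNA repair-defective yeast, compound-exposed; % growth inhibition derived by comparison with vehicle-treated controls.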

[8] = NCI Yeast Anticancer Drug Screen. Data for the sgs1 mgt1 strain (AID 161);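 note: 0% = growth of cultures given vehicle only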; conditions: S. cerevisiae sgs1 mgt1 strain, hits give high values
Procedure, shortened: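 This yeast growth screen uses a strain with defined DNA-repair lesions; compound-treated growth is compared with vehicle-treated growth.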

[9] = NCI Yeast Anticancer Drug Screen. Data for the CLN2oe strain (AID 163);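 note: 0% = growth of vehicle-only control cultures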; conditions: S. cerevisiae CLN2oe strain, hits give high values
Procedure, shortened: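 Whole-cell yeast growth assay. A strain engineered for altered cell-cycle control received compound, and inhibition relative to vehicle-treated cultures was recorded.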

[10] = NCI Yeast Anticancer Drug Screen. Data for the cln2 rad14 strain (AID 165);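 note: 0% = growth equal to vehicle treated cultures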; conditions: S. cerevisiae cln2 rad14 strain, hits give high values
Procedure, shortened: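 Yeast strain cln2 rad14, bearing defects in cell cycle control and DNA repair, serves as the test system; values reflect growth inhibition compared with vehicle.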

[11] = NCI Yeast Anticancer Drug Screen. Data for the bub3 strain (AID 167); conditions: S. cerevisiae bub3 mutant strain, hits give high values
Procedure, shortened: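 In this screen, a yeast mutant lacking normal mitotic checkpoint function is challenged with compound. Relative growth versus vehicle gives the inhibition value.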

[12] = NCI Yeast Anticancer Drug Screen. Data for the mlh1 strain (AID 171);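 note: 0% = growth of vehicle-treated control cultures of the same strain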; conditions: S. cerevisiae mlh1 strain growth inhibition, hits give high values
Procedure, shortened: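 A yeast strain with a defined genetic lesion serves as the test organism. Cultures receive compound or vehicle, and growth is measured.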

[13] = NCI Yeast Anticancer Drug Screen. Data for the sgs1 strain (AID 173);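 note: 0% = growth of vehicle-only control cultures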; conditions: S. cerevisiae sgs1 mutant, hits give high values
Procedure, shortened: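 A genetically defined yeast mutant is incubated with the test compound, and its growth is compared to that of the same strain given vehicle.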

[14] = NCI Yeast Anticancer Drug Screen. Data for the mlh1 rad18 strain (AID 175); conditions: S. cerevisiae mlh1 rad18 strain growth inhibition, hits give high values
Procedure, shortened: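 Steps: expose repair-defective yeast to compound; measure growth; express inhibition against vehicle-treated controls.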

[15] = NCI Yeast Anticancer Drug Screen. Data for the rad18 strain (AID 177); conditions: S. cerevisiae rad18 mutant growth inhibition, hits give high values
Procedure, shortened: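 Measured value is growth inhibition of a yeast strain bearing a DNA repair alteration, referenced to vehicle-treated cells.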

[16] = at 5.0 µM (retest, dose inferred, filed as 0.5)
[17] = at 50.0 µM (retest, dose inferred, filed as 5.0)

With `COc1cc(C2C3=C(COC3=O)Oc3cc4c(cc32)OCO4)ccc1O` (stereo not drawn) as the compound, how does the growth inhibition ([1]; at 1.2 µM) read?
Its growth inhibition is -1%.

What about the growth inhibition ([1]; at 3.7 µM) of the same compound?
The growth inhibition was 2%.

What about the growth inhibition ([1]; at 11.0 µM) of the same compound?
The growth inhibition was 7%.

What about the growth inhibition ([1]; at 33.0 µM) of the same compound?
The growth inhibition was 34%.

What about the growth inhibition ([1]; at 100.0 µM) of the same compound?
Its growth inhibition is 72% (active).

What about the growth inhibition ([2]; at 1.2 µM) of the same compound?
Its growth inhibition is -2%.

And the growth inhibition ([2]; at 3.7 µM)?
Its growth inhibition is -7%.

What about the growth inhibition ([2]; at 11.0 µM) of the same compound?
Its growth inhibition is -5%.

What about the growth inhibition ([2]; at 33.0 µM) of the same compound?
The growth inhibition was -5%.

What about the growth inhibition ([2]; at 100.0 µM) of the same compound?
The growth inhibition was 31%.

And the growth inhibition ([3]; at 1.2 µM)?
The growth inhibition was -3%.

And the growth inhibition ([3]; at 3.7 µM)?
Its growth inhibition is 0%.

What about the growth inhibition ([3]; at 11.0 µM) of the same compound?
The growth inhibition was -3%.

And the growth inhibition ([3]; at 33.0 µM)?
Its growth inhibition is 4%.

What about the growth inhibition ([3]; at 100.0 µM) of the same compound?
Its growth inhibition is 15%.

And the growth inhibition ([4]; at 1.2 µM)?
The growth inhibition was -1%.

And the growth inhibition ([4]; at 3.7 µM)?
Its growth inhibition is 1%.

What about the growth inhibition ([4]; at 11.0 µM) of the same compound?
The growth inhibition was 0%.

What about the growth inhibition ([4]; at 33.0 µM) of the same compound?
Its growth inhibition is -5%.

And the growth inhibition ([4]; at 100.0 µM)?
The growth inhibition was 30%.

What about the growth inhibition ([5]; at 1.2 µM) of the same compound?
Its growth inhibition is 0%.

And the growth inhibition ([5]; at 3.7 µM)?
Its growth inhibition is 5%.

What about the growth inhibition [5, 16] of the same compound?
Its growth inhibition is 95% (active).

And the growth inhibition ([5]; at 11.0 µM)?
Its growth inhibition is -10%.

What about the growth inhibition ([5]; at 33.0 µM) of the same compound?
The growth inhibition was 35%.

What about the growth inhibition [5, 17] of the same compound?
The growth inhibition was 95% (active).

And the growth inhibition ([5]; at 50.0 µM)?
The growth inhibition was 55.9%.

And the growth inhibition ([5]; at 100.0 µM)?
The growth inhibition was 73% (active).

And the growth inhibition ([6]; at 1.2 µM)?
The growth inhibition was -3%.

And the growth inhibition ([6]; at 3.7 µM)?
The growth inhibition was -2%.

What about the growth inhibition [6, 16] of the same compound?
Its growth inhibition is -10%.

And the growth inhibition ([6]; at 11.0 µM)?
Its growth inhibition is -3%.

What about the growth inhibition ([6]; at 33.0 µM) of the same compound?
The growth inhibition was -4%.

What about the growth inhibition [6, 17] of the same compound?
Its growth inhibition is -10%.

And the growth inhibition ([6]; at 50.0 µM)?
Its growth inhibition is 32.2%.

What about the growth inhibition ([6]; at 100.0 µM) of the same compound?
The growth inhibition was 33%.

And the growth inhibition ([7]; at 1.2 µM)?
The growth inhibition was 1%.

And the growth inhibition ([7]; at 3.7 µM)?
The growth inhibition was -1%.

And the growth inhibition ([7]; at 11.0 µM)?
Its growth inhibition is -6%.

What about the growth inhibition ([7]; at 33.0 µM) of the same compound?
Its growth inhibition is -8%.

What about the growth inhibition ([7]; at 100.0 µM) of the same compound?
Its growth inhibition is -20%.

What about the growth inhibition [8, 16] of the same compound?
The growth inhibition was 77% (active).

What about the growth inhibition [8, 17] of the same compound?
Its growth inhibition is 77% (active).

What about the growth inhibition ([8]; at 50.0 µM) of the same compound?
The growth inhibition was 22.4%.

And the growth inhibition ([9]; at 1.2 µM)?
Its growth inhibition is 0%.

And the growth inhibition ([9]; at 3.7 µM)?
Its growth inhibition is 8%.

And the growth inhibition ([9]; at 11.0 µM)?
The growth inhibition was -1%.

What about the growth inhibition ([9]; at 33.0 µM) of the same compound?
Its growth inhibition is -2%.

And the growth inhibition ([9]; at 100.0 µM)?
Its growth inhibition is 24%.

What about the growth inhibition [10, 16] of the same compound?
The growth inhibition was 43%.

What about the growth inhibition [10, 17] of the same compound?
The growth inhibition was 43%.

And the growth inhibition ([10]; at 50.0 µM)?
Its growth inhibition is 34.2%.

And the growth inhibition ([11]; at 1.2 µM)?
The growth inhibition was -2%.

What about the growth inhibition ([11]; at 3.7 µM) of the same compound?
The growth inhibition was 1%.

What about the growth inhibition [11, 16] of the same compound?
The growth inhibition was -4%.

What about the growth inhibition ([11]; at 11.0 µM) of the same compound?
Its growth inhibition is 12%.

What about the growth inhibition ([11]; at 33.0 µM) of the same compound?
Its growth inhibition is 5%.

What about the growth inhibition [11, 17] of the same compound?
Its growth inhibition is -4%.

What about the growth inhibition ([11]; at 50.0 µM) of the same compound?
Its growth inhibition is 29.3%.

What about the growth inhibition ([11]; at 100.0 µM) of the same compound?
Its growth inhibition is 32%.

What about the growth inhibition ([12]; at 1.2 µM) of the same compound?
Its growth inhibition is -1%.

What about the growth inhibition ([12]; at 3.7 µM) of the same compound?
Its growth inhibition is -5%.

And the growth inhibition ([12]; at 11.0 µM)?
The growth inhibition was -4%.

And the growth inhibition ([12]; at 33.0 µM)?
Its growth inhibition is 8%.

What about the growth inhibition ([12]; at 100.0 µM) of the same compound?
The growth inhibition was 0%.

And the growth inhibition ([13]; at 1.2 µM)?
Its growth inhibition is -4%.

What about the growth inhibition ([13]; at 3.7 µM) of the same compound?
The growth inhibition was -6%.

What about the growth inhibition ([13]; at 11.0 µM) of the same compound?
Its growth inhibition is -6%.

And the growth inhibition ([13]; at 33.0 µM)?
Its growth inhibition is 14%.

What about the growth inhibition ([13]; at 100.0 µM) of the same compound?
The growth inhibition was 59%.

And the growth inhibition [14, 16]?
Its growth inhibition is 45%.

And the growth inhibition [14, 17]?
The growth inhibition was 45%.

What about the growth inhibition ([14]; at 50.0 µM) of the same compound?
The growth inhibition was 78% (active).

And the growth inhibition ([15]; at 1.2 µM)?
The growth inhibition was 2%.

What about the growth inhibition ([15]; at 3.7 µM) of the same compound?
Its growth inhibition is -6%.

And the growth inhibition ([15]; at 11.0 µM)?
The growth inhibition was 3%.

What about the growth inhibition ([15]; at 33.0 µM) of the same compound?
The growth inhibition was 32%.

And the growth inhibition ([15]; at 100.0 µM)?
Its growth inhibition is 80% (active).
